Nrf2 ARE act – qHTS of Nrf2 Activators; AREc32 ARE-luciferase reporter (MCF7-derived line), luminescence, 24 h; Potency, µM (series often up to 46.1 µM), without a hit: top-dose activation, actives largely listed as activators; 410,000 tested, 0.31% active; AID 624171, 2012; further: potency means the concentration at half of the fitted maximal effect; % of control where 0% means no effect; nearly all actives have a fitted effect of over 65% in size
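AREc32 cells carrying an ARE-driven firefly luciferase reporter were seeded at 1000 cells/well in OPTI-MEM with 5% FBS, then exposed to compound for 24 hr at 37 deg C. Luminescence was read with Steady-Glo after 30 min at RT.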
A549 tox – Nrf2 qHTS screen for inhibitors: counterscreen for cytotoxicity; A549 ARE-Fluc cells, CellTiter-Fluor viability, 18-24 h; AID 504648, 2011; 390,000 tested, 0.16% active; Potency, µM (titrated, usually from 46 µM), inactives show at the top dose activity change, negative = cytotoxicity, most hits filed as inhibitors; further: potency means the concentration at half of the fitted maximal effect; on the % scale 0 is the no-effect control and ±100 the full control effect
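Cytotoxicity counterscreen: CellTiter-Fluor fluorescence was measured in A549 ARE_Fluc cells after 18-24 h of compound exposure in a concentration series. The subsequent BugLite luminescent read reports ARE-luciferase activity.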
GRP78 ERSR act – qHTS for Inducers of the Endoplasmic Reticulum Stress Response (ERSR) in Human Glioma: qHTS. U87-MG GRP78 promoter luciferase reporter, 16 h. Potency, µM, for the others: at the highest dose activation, hits mostly activators. 420,000 tested, 0.02% active; further: potency means the concentration at half of the fitted maximal effect; series mostly up to about 76 µM; % of control where 0% means no effect; nearly all actives have a fitted effect of over 35% in size
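Stably transfected U87-MG human glioma cells carrying a GRP78-based luminescent sensor were seeded at 1000 cells/well, pin-dosed with compounds and incubated 16 h. Luciferase reagent was then added, and end-point luminescence was read after 10 min at room temperature.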
miR-21 act – qHTS Assay for Modulators of miRNAs and/orActivators of miR-21; HeLa miR-21 FLuc reporter, luciferase, 48 h; Potency, µM (highest dose often 38.3 µM), for inactives: at the top dose activity change, positive = activation, usual class: activators; 340,000 tested, under 10 active; AID 2288, 2010;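 further: % of control where 0% means no effect; miR-21 action dims this reporter so a rising signal means less miR-21 action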
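HeLa cells stably expressing CMV-driven firefly luciferase with a downstream miR-21 binding sequence, endogenously expressing miR-21, were treated with titrations (up to about 40uM final) for 48 hours at 37 degree Celsius. Luciferase luminescence was read after lysis.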
TSG101-PTAP inh – qHTS Assay for Iinhibitors of HIV-1 Budding by Blocking the Interaction of PTAP/TSG101; 340,000 tested, under 10 active; Fluorescence polarization, FITC-PTAP peptide / Tsg101 binding; Tumor susceptibility gene 101 protein (Homo sapiens), Q99816; Potency, µM (highest dose often 115 µM), without a hit: at the highest dose activity change, negative = inhibition, usual class: inhibitors; active means well fitted inhibition curve with a large enough effect in the main read-out, with a control signal flat, not every such curve was filed as active; inconclusive means small, poorly fitted or top-dose-only effect, or effect the other way, or a change in a side signal; inactive means no such curve, though single readings can be large or run the other way; further: potency means the concentration at half of the fitted maximal effect; % of control where 0% means no effect
Target sequence (Q99816 whole entry, looked up): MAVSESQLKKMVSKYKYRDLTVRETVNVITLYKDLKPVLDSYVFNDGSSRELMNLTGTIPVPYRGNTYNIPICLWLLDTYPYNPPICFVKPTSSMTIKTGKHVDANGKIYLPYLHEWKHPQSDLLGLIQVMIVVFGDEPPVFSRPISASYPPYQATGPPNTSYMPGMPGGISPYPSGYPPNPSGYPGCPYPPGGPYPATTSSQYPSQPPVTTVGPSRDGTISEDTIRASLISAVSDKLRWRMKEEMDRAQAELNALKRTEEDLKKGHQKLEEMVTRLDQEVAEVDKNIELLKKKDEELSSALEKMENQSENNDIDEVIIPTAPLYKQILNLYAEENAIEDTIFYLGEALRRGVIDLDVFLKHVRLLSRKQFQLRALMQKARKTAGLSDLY
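Fluorescence anisotropy tracks displacement of a FITC-tagged PTAP peptide (50 nM) from the Tsg101 binding domain (10 uM), following a 20 min room-temperature incubation at pH 7.5.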
Nrf2 block – Nrf2 qHTS screen for inhibitors; A549 ARE-Fluc reporter, luciferase luminescence, 18-24 h; Potency, µM (highest dose often 46 µM), without a hit: at the top dose activity change, negative = inhibition, most hits filed as inhibitors; 360,000 tested, 2.1% active; further: potency means the concentration at half of the fitted maximal effect; on the % scale 0 is the no-effect control and ±100 the full control effect; nearly all actives have a fitted effect of over 60% in size
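Concentration-response testing used A549 ARE_Fluc cells at 5000 cells/well. Following an 18-24 h compound incubation, viability was read by fluorescence (Ex 405/Em 525) and luciferase output by luminescence.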
Active calls of the source: *; ? = inconclusive; / = no result given. Compounds with a hit are over-represented: about 2.1% of the library has one in this group of screens. Unless noted, the call rests on the fitted dose curve; in most records, active means well fitted curve in the direction sought with a large enough effect; inconclusive means small, poorly fitted or top-dose-only effect, or another doubt; inactive means no such curve, though single readings can be large; an effect the other way counts as inactive or inconclusive.

SMILES | Nrf2 ARE act | A549 tox | GRP78 ERSR act | miR-21 act | TSG101-PTAP inh | Nrf2 block
O=C(Nc1ccccc1Cl)N1CCCN(c2nc(-c3ccccc3)ns2)CC1 | 4% | -16% | -3% | 17% | 1% | ?
CC(C)CS(=O)(=O)c1oc(-c2ccc(F)cc2)nc1S(=O)(=O)c1ccccc1 | -6% | ? | -11% | ? | / | 23µM*
CSc1nc2nc(C(F)(F)F)cc(-c3ccccc3)n2n1 | 14µM* | -4% | -1% | -7% | -6% | 1%
COc1ccc(-n2cc(C(=O)NCCc3ccc(C)cc3)c3ccccc3c2=O)cc1 | 4% | -2% | 3% | 12% | / | 18µM*
O=[N+]([O-])c1ccc([S+](=O)([O-])N2CCN([S+](=O)([O-])c3ccc4c(c3)OCCO4)CC2)c([N+](=O)[O-])c1 | / | -1% | / | / | / | -18%
Cc1cccc(-n2c(SCC(=O)N3CC(=O)Nc4ccccc43)nc3ccccc3c2=O)c1C | -1% | -29% | -5% | 8% | -4% | 23µM*
COc1cccc(CN2C(=O)NC(C)(C3CCN(Cc4cnn(C)c4C)CC3)C2=O)c1OC (configuration not stated) | / | / | -4% | / | / | /
O=C(Nc1ccccc1-c1cn2c(CN3CCNCC3)csc2n1)c1cnc2ccccc2n1 | / | / | -12% | / | / | /
OC1CCN(c2c3c(nc4cc(-c5cccc(F)c5)nn24)CCCC3)CC1 | 8% | ? | 0% | -33% | 1% | 23µM*
C(=C\c1ccnc2ccccc12)/c1ccccc1 | / | / | 2% | / | / | /
CCN(CC)c1ccc(C=C2SC(=S)NC2=O)cc1 | 3% | ? | 0% | / | ? | -2%
Cc1cccc(C(=O)N2CCc3cc(-c4nc(NC(=O)CN5CCCC5)sc4C)ccc32)c1 | -1% | -4% | -2% | 17% | -1% | 4%
Fc1ccc2cc(-c3cccnc3)ncc2c1 | 17% | -3% | 0% | / | 1% | ?
CCC1CCCCN1C(=O)CSc1nc(-c2ccc(OC)c(OC)c2)cc(C(F)(F)F)n1 (configuration not stated) | 0% | ? | -3% | 18% | / | ?
Cc1cccc(-c2nc(CSCC(=O)N3CCN(Cc4ccc5c(c4)OCO5)CC3)c(C)o2)c1 | 0% | 2% | -5% | 21% | -2% | 21µM*
Cc1cc(C)cc(NC(=O)c2ccc([N+](=O)[O-])o2)c1 | ? | -10% | ? | 25% | -8% | ?
S=C(Nc1ccc(Nc2ccccc2)cc1)Nc1ccccn1 | 3% | ? | -1% | 8% | 0% | 21µM*
Nc1cccc(S(=O)(=O)N2CCN(S(=O)(=O)c3ccc4c(c3)OCCO4)CC2)c1 | / | -1% | / | / | / | -19%
Oc1ccc(/C=C/c2ccccc2)c2cccnc12 | / | -5% | / | / | / | ?
COc1cc(OC)cc(C(=O)N2CCCC(n3cc(C(=O)NCC(C)C)nn3)C2)c1 (configuration not stated) | / | / | -1% | / | / | /
Cc1cc(-c2nnc(SCC(=O)Nc3ccc(C(F)(F)F)cc3)n2C)no1 | 1% | -14% | -6% | 10% | -3% | 23µM*
C=CCn1c(SCC(=O)Nc2ccc(N3CCOCC3)cc2)nnc1-c1ccco1 | 1% | -17% | -3% | 0% | -5% | -7%
CC#CCC(C)[C@H](O)/C=C/C1[C@H](O)C[C@@H]2C/C(=C\CCCC(=O)O)C[C@H]12 (some centres not stated) | / | / | -2% | / | / | /
COc1ccc(C2C(C(=O)Nc3ccccc3)=C(C)Nc3nc(-c4ccccc4)nn32)c(OC)c1 (configuration not stated) | 6% | -7% | -1% | 6% | / | ?
c1cncc(OC2CCN(Cc3ccc4c(c3)CN(Cc3ccc5c(c3)CCO5)CCO4)CC2)c1 | / | / | -4% | / | / | /
SMILES | Nrf2 ARE act | A549 tox | GRP78 ERSR act | miR-21 act | TSG101-PTAP inh | Nrf2 block
O=C(CSc1nccc(-c2cccs2)n1)Nc1ccc(Cl)cc1 | ? | 22% | -3% | -5% | 3% | 1%
O=C(NCCc1nnc2n1CCN(Cc1ccc(F)c(F)c1)CC2)c1ccoc1 | / | / | -4% | / | / | /
COc1ccc(-c2ccc([C@H]3[C@@H]4C=CCC[C@@]4(C)C(=O)N3Cc3ccccc3)c(F)c2)cc1OC | -1% | -6% | -2% | 20% | -3% | 21µM*
COc1cc2cnc(-c3ccsc3)cc2cc1OC | 4.5µM* | 9% | 3% | / | -4% | 4%
CC(C)OCCCN(Cc1ccco1)C(=O)c1cc2c(s1)-c1ccccc1OC2 | 0% | 7% | -5% | 5% | / | 16µM*
COC1=C(Nc2ccc(O)cc2)C(=O)c2ccccc2C1=O | 0% | ? | 1% | -2% | -3% | 23µM*
Cc1csc2c(N3CCN(C(=O)Nc4ccccc4)CC3)ncnc12 | 4% | -3% | -3% | 1% | -1% | 8.2µM*
Cc1ccsc1C1Cc2c(C(=O)NCc3cccnc3)c(=O)cc(C)n2-c2ccccc2S1 (configuration not stated) | / | / | -3% | / | / | /
Cc1ccccc1Cn1c(=O)n(CC2CCC(C(=O)N3CCC(C)CC3)CC2)c(=O)c2sccc21 (configuration not stated) | -1% | ? | -6% | 20% | / | 23µM*
COc1cc(OC)c(NC(=O)COCc2cc(-c3cccs3)on2)cc1Cl | ? | 2% | 0% | -4% | / | 0%
COC(=O)c1cc(=O)n(CCc2ccccc2F)c(=Nc2ccc(F)c(Cl)c2)s1 | 0% | -12% | ? | 0% | 1% | ?
Nc1cc(C(F)(F)F)ccc1NCCc1ccccn1 | 13µM* | -17% | -1% | 3% | -7% | -4%
C/C(=N\NC(=O)COc1ccccc1[N+](=O)[O-])c1cccs1 | 8.9µM* | 1% | 3% | -69% | 1% | ?
O=C(CSC1=Nc2ccccc2C2CC=NN12)NCc1ccco1 (configuration not stated) | 0.63µM* | -20% | -3% | / | -3% | ?
COc1cc2oc3cc(C#Cc4ccc(N)cc4)ccc3c(=O)c2cc1OC | 0% | ? | -8% | / | 3% | 16µM*

Compound activity: PubChem, National Center for Advancing Translational Sciences (NCATS)
